Assay results taken from PubChem BioAssay.
The source made the active and inactive calls.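 Rule for the calls, unless noted: active = visual image review flags a hit and inhibition of aggregation exceeds 20%; inconclusive = visual hit but inhibition at or below 20%; inactive = no hit on visual image review.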

Columns and labels:
[1] = inhibitors of TNFa-induced NFkB p65 translocation, primary screen, imaging, HUVEC, MLSMR starter and 10KST1 sets (AID 438;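 active = inhibition above 20% together with a positive visual image hit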;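 note: compound added about 3h40 before a 20 min TNFalpha stimulation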;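 for inhibition: signal is the nuclear over cytoplasmic p65 intensity ratio per well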); conditions: HUVEC TNFa-induced p65 nuclear translocation; cell count: measured here: nuclei count (cytotoxicity indicator), at 2.08 µM; inhibition: at 2 µM, stronger effect = higher value, 0% TNFa-plus-vehicle, 100% no-TNFa wells
[2] = reduction of polyQ htt aggregates in cells – imaging, exon1htt(103Q)mCFP cells, high-content imaging, primary screen (AID 483); conditions: exon1htt(103Q)mCFP cell line, aggregate imaging, at 2 µM; inhibition of aggregation: stronger effect = higher value; nuclei count: measured here: cell count, toxicity;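 note: compound exposure lasted 3 days before fixation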;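 for nuclei count: percent of the per-plate median nuclei count of sample wells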
[3] = endothelial E-selectin expression blockers – imaging, HUVEC, immunofluorescence, MLSMR starter and 10KST1 sets, primary screen (AID 487;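 active = visually confirmed hit in the image check and inhibition above 20%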;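 for inhibition: signal is fraction of cell area covered by stained E-selectin grains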;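 for nuclei count: 100% = median nuclei count of all wells on the same plate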); conditions: HUVEC TNFalpha-induced E-selectin immunofluorescence imaging, at 2 µM; inhibition: stronger effect = higher value; nuclei count: measured here: cell number, toxicity
[4] = target: Voltage-gated potassium channel subunit beta-2 (Rattus norvegicus) (UniProt P62483); test: inhibitors of rat Kvbeta2 reductase activity – biochemical, NADPH fluorescence, primary screen (AID 622;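 active = fluorescence slope higher than the sample average by over 3 SD, cut at about -0.22 in these data, passing the limit was not always enough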;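 note: slope of raw intensity against log time taken from 70 to 1610 s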); conditions: recombinant KvBeta, 4-cyanobenzaldehyde reduction, at 10 µM, stronger effect = higher value
[5] = target: Voltage-gated potassium channel subunit beta-2 (Rattus norvegicus) (UniProt P62483); test: enhancers of rat Kvbeta2 NADPH turnover – biochemical, NADPH fluorescence, primary screen (AID 623;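 active = NADPH fluorescence slope more negative than the mean of all samples by about 3 SD, 99.7% confidence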;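 note: fluorescence intensity change per second fitted from 20 to 320 s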); conditions: Recombinant KvBeta, NADPH fluorescence decrease slope, 10 min; at 10 µM; stronger effect = lower value
[6] = target: Alpha-2C adrenergic receptor (Homo sapiens) (UniProt P18825); test: compounds altering alpha2C-coupled GIRK flux – cell-based, HEK293 alpha2C/GIRK1/2, thallium flux, primary screen (AID 624;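 active = fluorescence slope after compound addition differing from the mean of all screened samples at 99.7% confidence, in either direction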;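 note: slope of fluorescence ratio to pre-addition baseline per second over 15 to 24 s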); conditions: thallium flux BTC fluorescence, at 10 µM, actives lie on both sides
[7] = blockers of RIG-like receptor reporter activation – cell-based, Sendai virus stimulus, luciferase, 10K MLSCN set, TLR/RLR signaling modifier project, primary screen (AID 602276;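 active = inhibition at or above 50% at 10 µM; inactive = inhibition below 50%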;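 note: firefly luciferase from ISG56 promoter only with Renilla not read in this screen; 0% = Sendai virus plus DMSO and 100% = medium plus DMSO without virus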); conditions: HEK293 RL24 IRF3 luciferase reporter, at 10 µM, stronger effect = higher value
[8] = TLR3 IRF3 reporter activation blockers – cell-based, poly I:C stimulus, luciferase, 10K MLSCN set, primary screen (AID 602277;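 active = inhibition of the reporter signal at or above 50%; inactive = inhibition below 50%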); conditions: HEK293-TLR3 RL24 IRF3 luciferase reporter, at 10 µM, stronger effect = higher value

Sequence of Voltage-gated potassium channel subunit beta-2 (Rattus norvegicus) (P62483 whole entry, looked up): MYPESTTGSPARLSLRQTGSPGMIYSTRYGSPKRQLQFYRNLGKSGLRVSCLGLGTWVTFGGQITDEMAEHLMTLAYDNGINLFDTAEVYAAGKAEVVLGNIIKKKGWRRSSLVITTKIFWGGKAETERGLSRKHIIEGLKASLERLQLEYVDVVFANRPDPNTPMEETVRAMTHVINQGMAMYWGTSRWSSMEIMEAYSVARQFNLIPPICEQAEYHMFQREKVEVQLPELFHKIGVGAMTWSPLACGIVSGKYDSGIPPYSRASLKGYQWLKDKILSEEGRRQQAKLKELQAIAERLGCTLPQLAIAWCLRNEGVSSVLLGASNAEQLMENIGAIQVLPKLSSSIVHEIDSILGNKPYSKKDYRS
Sequence of Alpha-2C adrenergic receptor (Homo sapiens) (P18825 whole entry, looked up): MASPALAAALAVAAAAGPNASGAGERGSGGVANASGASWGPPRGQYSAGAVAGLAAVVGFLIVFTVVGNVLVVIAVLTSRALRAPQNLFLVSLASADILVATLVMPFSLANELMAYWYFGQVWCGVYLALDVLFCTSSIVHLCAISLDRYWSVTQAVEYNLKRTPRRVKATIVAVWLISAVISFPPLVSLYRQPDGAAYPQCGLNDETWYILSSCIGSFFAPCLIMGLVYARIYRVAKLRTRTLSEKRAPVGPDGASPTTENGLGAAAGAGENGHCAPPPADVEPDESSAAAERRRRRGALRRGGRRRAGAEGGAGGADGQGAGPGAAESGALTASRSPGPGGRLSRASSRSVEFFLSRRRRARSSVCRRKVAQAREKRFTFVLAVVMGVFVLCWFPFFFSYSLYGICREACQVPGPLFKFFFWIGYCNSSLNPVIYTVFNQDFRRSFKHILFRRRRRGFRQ

Structure (SMILES) | cell count [1] | inhibition [1] | inhibition of aggregation [2] | nuclei count [2] | inhibition [3] | nuclei count [3] | fluorescence slope [4] | NADPH fluorescence slope [5] | slope [6] | inhibition [7] | inhibition [8]
Cc1nc2cc(Cl)ccc2n1CCO | 404 | 6.1% (inactive) | -6.3% (inactive) | 104% | 15.4% (inactive) | 115% | -0.565 (inactive) | -1.6e-05 (inactive) | 0.00492 (inactive) | 17% (inactive) | 21.6% (inactive)
COc1cc(NC(=O)Cc2ccccc2OC)cc(OC)c1 | 575 | -4.8% (inactive) | 9.8% (inactive) | 81.8% | -96.9% (inactive) | 87.6% | -0.452 (inactive) | -2e-05 (inactive) | 0.00483 (inactive) | -19% (inactive) | -15% (inactive)
O=C(C1CCC(N2C(=O)C3CC=CCC3C2=O)CC1)N1CCCCC1 (centres undefined) | 257 | 22.4% (active) | 7.8% (inactive) | 80.1% | 23.7% (inactive) | 97.6% | -0.356 (inactive) | -5.2e-05 (inactive) | 0.00567 (inactive) | 5.96% (inactive) | 27.2% (inactive)
CCOc1ccc(C(=O)N2CCN(c3ccccc3)CC2)cc1OCC | 196 | -16.9% (inactive) | 20.3% (inactive) | 97.1% | -17.5% (inactive) | 100% | -0.561 (inactive) | 9.3e-05 (inactive) | 0.00618 (inactive) | 16% (inactive) | 9.44% (inactive)
CS(=O)(=O)N(CC(=O)NCCSCc1cccc(Cl)c1)c1ccc2c(c1)OCO2 | 233 | -4.5% (inactive) | 35.8% (active) | 96.5% | 32.5% (inactive) | 71.4% | -0.528 (inactive) | -5.8e-05 (inactive) | 0.00685 (inactive) | -12% (inactive) | 1.85% (inactive)
O=C(OCN1C(=O)c2ccccc2C1=O)C1CCCCC1 | 391 | 3.5% (inactive) | 3.5% (inactive) | 95.3% | -43.8% (inactive) | 113% | -0.348 (inactive) | -5e-05 (inactive) | 0.00442 (inactive) | 6.81% (inactive) | 12.4% (inactive)
O=C(CN1CCN(c2ncccn2)CC1)Nc1ccccc1-n1cccc1 | 327 | 13.4% (inactive) | 16% (inactive) | 81.3% | 25.5% (inactive) | 93.4% | -0.621 (inactive) | -6.7e-06 (inactive) | 0.006 (inactive) | 14.7% (inactive) | 8.32% (inactive)
O=S1(=O)C=C(Oc2ccc(F)cc2)c2ccccc21 | 377 | -2.7% (inactive) | -8.6% (inactive) | 108% | -0.9% (inactive) | 111% | -0.321 (inactive) | -7.4e-05 (inactive) | 0.00496 (inactive) | 5.55% (inactive) | 7.32% (inactive)
Cc1cccc(OCCNC(=O)c2ncn[nH]2)c1 | 228 | 4.2% (inactive) | 1.8% (inactive) | 100% | -263% (inactive) | 144% | -0.443 (inactive) | -1.6e-05 (inactive) | 0.00209 (inactive) | 5.98% (inactive) | 32.3% (inactive)
CCOC(=O)CSc1nnc(CCc2nc3ccccc3[nH]2)n1C | 349 | -1% (inactive) | 23.8% (inactive) | 73% | 12.7% (inactive) | 93.2% | -0.441 (inactive) | -2.8e-05 (inactive) | 0.00684 (inactive) | -7.44% (inactive) | 100% (active)
CCOC(=O)C(NC(=O)c1ccc(OC)cc1)(N1CCOCC1)C(F)(F)F (centres undefined) | 551 | -0.5% (inactive) | -14.5% (inactive) | 108% | 29.4% (inactive) | 88.9% | -0.59 (inactive) | -4.2e-05 (inactive) | 0.00726 (inactive) | -14.4% (inactive) | -22.3% (inactive)
CCOC(=O)c1c(N)sc(C(=O)N2CCOCC2)c1C | 314 | -11.5% (inactive) | 12.2% (inactive) | 103% | -10.6% (inactive) | 119% | -0.345 (inactive) | 2.6e-05 (inactive) | 0.00763 (inactive) | 16.8% (inactive) | 18.1% (inactive)
Cc1ccccc1OCC(O)CN (centres undefined) | 298 | 15.6% (inactive) | 32.2% (active) | 104% | 14.2% (inactive) | 95.6% | -0.542 (inactive) | 1.7e-05 (inactive) | 0.00273 (inactive) | -20.3% (inactive) | -17.4% (inactive)
CCN(CC)CCN1C(=O)C(=O)/C(=C(/O)c2c(C)[nH]c(C(=O)OC)c2C)C1c1ccccc1OC (centres undefined) | 280 | 1% (inactive) | -20.7% (inactive) | 109% | -11.7% (inactive) | 101% | -0.454 (inactive) | -4.2e-05 (inactive) | 0.00204 (inactive) | 7.54% (inactive) | 34.9% (inactive)
COC(=O)Nc1sc2c(c1C(=O)N1CCOCC1)CCC(C)C2 (centres undefined) | 324 | -10.6% (inactive) | -10.8% (inactive) | 118% | 2.3% (inactive) | 75.2% | -0.409 (inactive) | 6.2e-06 (inactive) | 0.00394 (inactive) | 7.08% (inactive) | -3.14% (inactive)
O=C(Nc1cnn(Cc2ccc(F)cc2)c1)c1cnccn1 | 582 | -17% (inactive) | -7.5% (inactive) | 109% | -94.9% (inactive) | 120% | -0.504 (inactive) | -4.3e-05 (inactive) | 0.00522 (inactive) | 4.25% (inactive) | 8.05% (inactive)
COC(=O)c1nnn(-c2ccccc2)c1N | 314 | 10.6% (inactive) | 19% (inactive) | 92% | -13.3% (inactive) | 117% | -0.506 (inactive) | -2.7e-05 (inactive) | 0.00571 (inactive) | 6.82% (inactive) | 11.8% (inactive)
Cc1ccccc1Cn1cc(/C=N/n2cnnc2)c2ccccc21 | 416 | 12% (inactive) | 18.9% (inactive) | 68% | 27.1% (inactive) | 113% | -0.436 (inactive) | 2.8e-05 (inactive) | 0.00391 (inactive) | -7.96% (inactive) | 21.3% (inactive)
CCCCCc1c(C)nc(Nc2nc(C)c3cc(OC)ccc3n2)[nH]c1=O | 411 | 5% (inactive) | 7.6% (inactive) | 84.7% | 9.5% (inactive) | 98% | -0.598 (inactive) | 1.7e-05 (inactive) | 0.00896 (inactive) | 12.6% (inactive) | -6.69% (inactive)
O=C(NCc1ccc(F)cc1)C1CCN(C(=O)NCc2ccccc2)CC1 | 643 | -3.5% (inactive) | 2.3% (inactive) | 110% | -18.5% (inactive) | 106% | -0.448 (inactive) | -4.9e-05 (inactive) | 0.00381 (inactive) | 5.76% (inactive) | 32.5% (inactive)
O=C(NCC(c1cccnc1)N1CCOCC1)c1cccs1 (centres undefined) | 357 | 9.8% (inactive) | -3.5% (inactive) | 97.5% | -81% (inactive) | 123% | -0.414 (inactive) | -1.2e-05 (inactive) | 0.00412 (inactive) | 5.49% (inactive) | 10.9% (inactive)
Cn1c(=O)n(Cc2ccc(F)cc2)c(=O)c2c1nc1n2CCCN1Cc1ccccc1 | 698 | 1.6% (inactive) | -3.6% (inactive) | 119% | -41.3% (inactive) | 148% | -0.448 (inactive) | -6e-05 (inactive) | 0.00383 (inactive) | 7.62% (inactive) | 12.8% (inactive)
Cc1noc(C)c1COC(=O)c1ccccc1Oc1ccccc1 | 583 | -25.6% (inactive) | -12% (inactive) | 106% | -22.7% (inactive) | 146% | -0.627 (inactive) | -3.8e-07 (inactive) | 0.00533 (inactive) | 4.67% (inactive) | 22.4% (inactive)
CC(=O)Nc1ccc(OCC(O)CN2CCN(c3cccc(Cl)c3)CC2)cc1 (centres undefined) | 469 | 7% (inactive) | -19.8% (inactive) | 115% | -27.1% (inactive) | 115% | -0.481 (inactive) | -4.2e-05 (inactive) | 0.00626 (inactive) | 3.23% (inactive) | 21.4% (inactive)
O=C(NCC(c1cccnc1)N1CCN(c2ccccc2)CC1)c1ccc2c(c1)OCO2 (centres undefined) | 362 | -1.8% (inactive) | 25.6% (inactive) | 87.1% | 29.6% (inactive) | 83.3% | -0.619 (inactive) | -1.3e-05 (inactive) | 0.00563 (inactive) | 8.91% (inactive) | 16.3% (inactive)
O=C(NCCCNC(=O)c1ccccn1)c1ccccn1 | 711 | -11.9% (inactive) | -10.1% (inactive) | 97.9% | -77.9% (inactive) | 105% | -0.491 (inactive) | -7e-05 (inactive) | 0.00516 (inactive) | 15.1% (inactive) | 20% (inactive)
CCOC(=O)N1CCN(CC(=O)c2c(C)[nH]c3ccccc23)CC1 | 349 | 10.5% (inactive) | -5.3% (inactive) | 92.4% | -113% (inactive) | 143% | -0.491 (inactive) | -6.3e-05 (inactive) | 0.00584 (inactive) | 0.348% (inactive) | 6.29% (inactive)
CCOc1ccc(C(=O)OCc2nnc(-c3cccs3)o2)cc1OC | 737 | 7.1% (inactive) | 4.7% (inactive) | 101% | -51.1% (inactive) | 137% | -0.603 (inactive) | 1.9e-06 (inactive) | 0.00555 (inactive) | 12.1% (inactive) | 27.5% (inactive)
CCN(CC)Cc1csc(C(N)=O)c1 | 617 | -1.2% (inactive) | 0.5% (inactive) | 102% | -26% (inactive) | 83% | -0.612 (inactive) | -6.9e-06 (inactive) | 0.00652 (inactive) | 5.97% (inactive) | 23.4% (inactive)
